For 36 molecules, growth results are on record in PubChem BioAssay (NCI).

This is part of a sample that, as a whole, favours compounds with a hit. Of some 83,000 tested, about 20% had one in any assay.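 Values shown are percent growth following 48 h exposure of cells in 96-well plates to a single concentration of compound; below 10 was considered active.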 Values without a mark were called inactive. Calls of active or inactive are those of the source.

For this experiment, the system named is LOX IMVI melanoma. In words: NCI-60 one-dose screen, 48 h (100 = growth as untreated, 0 = no growth, -100 = all killed). Conditions: 10 µM unless noted.
`COCCOc1ccc2ncc(C#Cc3cncc(C(=O)Nc4ccc(CN5CCN(C)CC5)c(C(F)(F)F)c4)c3)n2n1`: the growth is -88.9% (active).
As for `CCOC(=O)c1c(N)c(C#N)cn1Cc1ccc(Cl)cc1Cl`, the growth is 78.8%.
Consider `Cc1ccc(Nc2nc(SC(C)C)nc(-c3ccccc3)c2C#N)cc1`, for which the growth was 96.4%.
For `O=C(CSc1nc2ccccc2c(=O)n1-c1ccc(Cl)c(Cl)c1)Nc1ccc(S(=O)(=O)Nc2ccc(Cl)nn2)cc1`, the growth is 97.4%.
The value for `N#Cc1cnc2ccc(-c3cnc4n[nH]nc4c3)cc2c1N1CCc2cc(F)c(Cl)cc21` was 10.1%; that for `CNC(=O)Nc1ccc(Nc2cc(-c3ccc(-n4cccn4)cc3)[nH]n2)c(C)c1` was 129%; that for `CN1CCN(Cc2ccc(NC(=O)c3cncc(C#Cc4cnc5ccc(N)nn45)c3)cc2C(F)(F)F)CC1` was -63% (active).
To `Cc1cc(=O)oc2cc(OCCCOc3ccc(/C=C/C(=O)Nc4ccc(Br)cc4)cc3)ccc12` belongs 67.9%.
For `C/C(CC1(O)C(=O)Nc2ccccc21)=N\O` (stereo unspecified), the growth is 90.4%.
`Cc1ccc2c(n1)C(=O)C(Cl)=C(Nc1ccccc1C(=O)OC(C)(C)C)C2=O`: the growth is -72.5% (active).
To `COc1ccc(/C=N\NC(=O)c2cnn(CC(O)c3ccccc3)c2N)cc1OCc1ccc(Cl)cc1` (stereo unspecified) belongs 54.6%; to `NC(N)=NS(=O)(=O)c1ccc(N=Nc2c(N)nn(-c3ccc([N+](=O)[O-])cc3[N+](=O)[O-])c2N)cc1`, 97.2%.
For `COc1ccccc1Cn1cc(C#N)c(N)c1C(=O)c1ccc(Br)cc1`, the growth is 94.6%.
As to `CC(=C(c1ccc(OCCN2CCCC2)cc1)c1ccc(OCCN2CCCC2)cc1)c1ccc(Cl)cc1`, the growth was -86.5% (active).
To `CCN(CC)CCOc1ccc(C(=C(C)Cc2ccc(OC)cc2)c2ccc(OCCN(CC)CC)cc2)cc1` belongs -80.7% (active); to `Fc1ccc(-c2cn3c(-c4c[nH]c5ccc(Br)cc45)csc3n2)cc1`, 13.1%.
To `CC1=C(C)C(=O)C(Nc2cccc(C(=O)OC(C)(C)C)c2)=CC1=O` belongs 47.3%; to `CSc1ccc(/C(=N/N=C(N)N)c2ccc(Cl)cc2)cc1`, -42.5% (active); to `O=C(/C=C/Nc1ccc(S(=O)(=O)Nc2ncccn2)cc1)c1ccc(N=Cc2c(O)[nH]c3ccccc23)cc1`, 102%.
To `N#Cc1c(-c2cccs2)cc(-c2cnccn2)nc1SCC(=O)N/N=C/c1cccs1` belongs 7.29% (active); to `O=S(=O)(NCCCNc1nccc(-c2[nH]c(-c3ccccc3)nc2-c2ccc(F)c(O)c2)n1)c1ccccc1`, 83.7%.
`CC1(C)CC[C@]2(C(=O)NCCCCCCN(CCCN)CCCN)CC[C@]3(C)C(=CC[C@@H]4[C@@]5(C)CC[C@H](O)C(C)(C)[C@@H]5CC[C@]43C)[C@@H]2C1`: the growth is 98.1%.
To `CCOC(=O)c1c(NCC(=O)Nc2cccc([N+](=O)[O-])c2)sc(C(C)=O)c1C` belongs -38.1% (active); to `O=c1oc2ccc(-c3ccc(F)cc3F)cc2c(=O)n1-c1ccc(Br)cc1F`, 88.2%.
The value for `Cc1ccc2c(n1)C(=O)C(Cl)=C(Nc1cccc(C(=O)OC(C)(C)C)c1)C2=O` was 8.98% (active); that for `C/C(=C(\c1ccc(O)cc1)c1ccc(OCCN2CCCCCC2)cc1)c1ccc(Cl)cc1` was -95.4% (active).
To `CC1=C(C)C(=O)C(Nc2cccc(C(F)(F)F)c2)=C(Br)C1=O` belongs 6.64% (active); to `CC(C)C(/C=C/c1[nH]ncc1-c1cc(Cl)ccc1O)N1CCOCC1` (stereo unspecified), 98.8%.
For `Fc1cccc(Cl)c1/C=N/Nc1nc(N/N=C/c2c(F)cccc2Cl)nc(N2CCCCC2)n1`, the growth is 19.6%.
The value for `COc1ccc(C2C(C#N)=C(/N=C/c3ccc(Cl)cc3)Oc3c2sc2c(C)cccc32)cc1` (stereo unspecified) was 41.6%; that for `O=C(CCCCCCNC(=O)C(O)(O)C(F)(F)F)Nc1ccc(Cl)cc1` was 4.18% (active); that for `O=C1C(SCc2ccccc2)=C(Cl)CN1c1ccc(Cl)cc1` was 5.82% (active).
The value for `Cc1ccc(-c2nc(SCC(=O)c3ccccc3)nc(Nc3ccc(S(N)(=O)=O)cc3)c2C#N)cc1` was 15.4%; that for `O=C1C(N2CCN(c3ccccc3)CC2)=C(Cl)C(=O)c2ncccc21` was 10.4%.
For `C#Cc1nc(C(=O)NCCCCCCC(=O)NO)cs1`, the growth is -84.6% (active).
In the case of `C[C@H](Nc1ncnc2ccc(-c3cnc(Cl)c(NS(C)(=O)=O)c3)cc12)c1ccccc1`, the growth was -60.4% (active).
